IL-1B inflam inh: qHTS for Inhibitors of Inflammasome Signaling: IL-1-beta AlphaLISA Primary Screen; THP-1 LPS/ATP IL-1B secretion, AlphaLISA, 16 h; hits give low values; activity change, % at 57.5 µM; hit rate 4.7% among 360,000; in the data active = activity change below about -50%; inconclusive = mostly about -30% to -49%
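Secreted IL-1B measured by AlphaLISA bead assay after 16 h compound exposure of THP-1 cells; compounds (final up to 57.5 uM) added 1 h before LPS (250 ng/mL) and ATP (1.25 mM) stimulation; lower signal means less secretion.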
LDHA inh: qHTS assay for inhibitors of human lactate dehydrogenase; L-lactate dehydrogenase A chain (Homo sapiens), P00338; purified LDHA, NADH/diaphorase-resazurin fluorescence; hits give low values; activity change, % (values are at about 110 or 230 µM); hit rate 0.15% among 480,000; in the data active = activity change below about -30%; inconclusive = mostly about -25% to -30%;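 note: plate controls were DMSO wells for no effect and wells without enzyme for full effect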
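Human LDH5 at 2 nM final in Tris HCl pH 7.4 with 0.06 mM NADH and 0.2 mM pyruvate, reacted 5 minutes at room temperature. Remaining NADH coupled via diaphorase/resazurin; resorufin fluorescence read at 0 and 20 minutes, normalized to enzyme-free and DMSO wells.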
Gal4-VP16 FLuc: VP16 counterscreen qHTS for inhibitors of ROR gamma transcriptional activity; Drosophila S2 Gal4-VP16 UAS-luciferase, luminescence, 20 h; hit rate 3.5% among 310,000; Potency, µM (series often up to 53.6 µM), inactives show at the highest dose activity, negative = inhibition, actives largely listed as inhibitors;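 note: Gal4-VP16 expression switched on by copper sulfate through the metallothionein promoter; potency is the fitted concentration of half-maximal effect; nearly all actives have a fitted effect of over 50% in size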
TDP1 cell CPT: qHTS for Inhibitors of human tyrosyl-DNA phosphodiesterase 1 (TDP1): qHTS in cells in presence of CPT; chicken DT40 Tdp1-/-;hTDP1 cells + 20 nM CPT, ATP luminescence, 48 h; Potency, µM (titrated, usually from 46.2 µM), without a hit: top-dose activity change, negative = growth inhibition, actives largely listed as inhibitors; hit rate 12% among 420,000; AID 686979, 2013; note: potency is the fitted concentration of half-maximal effect; nearly all actives have a fitted effect of over 55% in size
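Chicken DT40 Tdp1-/- cells stably complemented with human TDP1 were seeded at 400 cells/well in medium containing 20 nM camptothecin, exposed to pin-transferred compounds, and grown at 37 °C for at least 48 hr. Viability was read as ATP luminescence.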
RORg inh: qHTS for inhibitors of ROR gamma transcriptional activity; Nuclear receptor ROR-gamma (Mus musculus), P51450; hit rate 5.4% among 310,000; Potency, µM (series often up to 53.6 µM), inactives show top-dose activity change, negative = inhibition, actives largely listed as inhibitors; Drosophila S2 Gal4-RORgamma UAS-luciferase reporter, 20 h; note: potency is the fitted concentration of half-maximal effect; nearly all actives have a fitted effect of over 60% in size
Target sequence (P51450 whole entry, looked up, the tested form may be a part): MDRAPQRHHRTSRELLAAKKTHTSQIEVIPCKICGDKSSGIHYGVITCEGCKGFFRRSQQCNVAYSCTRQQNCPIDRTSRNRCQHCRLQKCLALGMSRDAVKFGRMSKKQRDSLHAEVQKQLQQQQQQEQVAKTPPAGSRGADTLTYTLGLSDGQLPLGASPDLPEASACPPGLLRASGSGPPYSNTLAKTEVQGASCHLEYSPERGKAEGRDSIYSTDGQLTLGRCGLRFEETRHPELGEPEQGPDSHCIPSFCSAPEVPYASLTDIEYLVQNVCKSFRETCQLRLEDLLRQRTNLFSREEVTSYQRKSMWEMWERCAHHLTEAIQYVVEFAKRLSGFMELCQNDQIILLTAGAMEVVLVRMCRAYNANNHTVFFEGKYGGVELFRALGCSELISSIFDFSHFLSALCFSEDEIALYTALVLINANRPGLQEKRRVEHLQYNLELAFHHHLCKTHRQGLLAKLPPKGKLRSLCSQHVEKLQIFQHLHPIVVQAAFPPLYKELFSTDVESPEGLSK
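In this cell-based reporter format, copper sulfate (700 uM final) drives Gal4–ROR gamma fusion expression from a metallothionein promoter in Drosophila Schneider cells; compounds preincubated 1 hr, reporter read after 20 hr at ambient temperature.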
TDP1 cell noCPT: qHTS for Inhibitors of human tyrosyl-DNA phosphodiesterase 1 (TDP1): qHTS in cells in absence of CPT | DT40 Tdp1-/- hTDP1 cells, no CPT, ATP luminescence, 48 h | Potency, µM (highest dose often 46.2 µM), inactives show top-dose activity change, negative = growth inhibition, usual class: inhibitors | hit rate 15% among 420,000 | AID 686978, 2013; note: potency is the fitted concentration of half-maximal effect; nearly all actives have a fitted effect of over 55% in size
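Chicken DT40 Tdp1-/- cells complemented with human TDP1, screened without camptothecin (DMSO vehicle only), 400 cells/well. Compounds pin-transferred, cells incubated at 37 °C for at least 48 hr. Growth read as ATP-dependent luminescence (CellTiter-Glo, 30 min at RT).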
Active calls of the source: *; ? = inconclusive; / = no result shown; [ ] = remark or other dose. Hits are enriched below; roughly 18% of the tested compounds scored in any of these assays. Unless noted, calls come from the whole dose curve; as a rule, active = well fitted curve in the direction sought with a large enough effect; inconclusive = small, poorly fitted or top-dose-only effect, or another doubt; inactive = no such curve, though single readings can be large; an effect the other way counts as inactive or inconclusive. Unless noted, % is set by controls: 0 for no effect and ±100 for the full control effect.

SMILES	IL-1B inflam inh	LDHA inh	Gal4-VP16 FLuc	TDP1 cell CPT	RORg inh	TDP1 cell noCPT
CCOc1ccc(NC(=O)c2nn(-c3ccccc3OC)c(=O)c3ccccc23)cc1	/	1	/	/	/	/
N#Cc1c(N)n[nH]c1CCCNc1nc(-c2cccnc2)nc2ccccc12	/	-9	/	/	/	/
CCCCCCCC[n+]1cccc(C(=O)N(CC)CC)c1	-6	-4	-6%	-26%	3%	?
CCOc1ncccc1C(=O)N(Cc1nnc(-c2ccccc2)o1)C(C)C	/	6	/	/	/	/
CCOC(=O)c1c(NC(=O)CCS(=O)(=O)c2ccccc2)sc2c1CCN(C)C2	0	-2	-4%	16µM*	20%	16µM*
CSCCC(NS(=O)(=O)c1ccc2c(c1)oc(=O)n2C)C(=O)Nc1ccc(F)cc1 (stereo unspecified)	/	2	/	/	/	/
CCCCCCCCCCCCCCCC[N+](C)(C)CCN(Cc1ccc(OC)cc1)c1ncccn1	32	4	?	4µM*	0%[2.98 µM]	2.5µM*
CC[C@]12c3[nH]c4ccccc4c3CCN1C(=O)C(CC(=O)NCC13CC4CC(CC(C4)C1)C3)C[C@@H]2C(=O)N1CCN(C(=O)C2CC2)CC1 (stereo partly specified)	0	1	/	5.2µM*	/	5.2µM*
C=C1CCC2[C@](C)(CO)[C@H](O)CC[C@@]2(C)[C@@H]1C/C=C1/C(=O)OC[C@H]1O (stereo partly specified)	/	/	-13%	14%[9.04 µM]	-33%	-27%[9.04 µM]
Cc1ccc2c(CC(=O)NNC(=O)c3ccccc3O)coc2c1	93	3	/	?	/	26µM*
CC(=O)NC1=NN(C(C)=O)C(c2ccccc2OCc2ccccc2Cl)S1 (stereo unspecified)	/	-1	/	/	/	/
COc1ccc(NCC(=O)NC(C)(C#N)C(C)C)cc1Cl (stereo unspecified)	/	6	/	/	/	/
Cc1ccc(-c2nn(Cc3nc(-c4ccccc4)no3)c(=O)c3ccccc23)cc1	/	-6	/	/	/	/
CN(C)CCCN(C(=O)COc1ccc(Cl)cc1)c1nc2cc3c(cc2s1)OCO3	-100*	0	?	8.2µM*	11µM*	13µM*
CCc1nn(CC(=O)NCCN(CC(C)C)CC(C)C)c(=O)c2cc3sc(C)cc3n12	/	0	/	15µM*	/	21µM*
CN(c1ccccc1)S(=O)(=O)c1ccc(C(=O)N2CCCC2)cc1	29	-5	/	-23%	/	-29%
Cc1ccc(C)c(S(=O)(=O)N2CCCC2CNC(=O)C(=O)NC2CCCC2)c1 (stereo unspecified)	1	-5	/	-8%	/	-32%
CSc1ccc(NC(=O)CCCc2nc(C(C)C)no2)cc1	/	-1	/	/	/	/
N#C/C(=N\Nc1cccc2ccccc12)c1nnc2n1CCCCC2	27	2	3.2µM*	?	?	33µM*
CCOC(=O)c1cc(C)n(CC2CCC(C(=O)Nc3ccc(OC)cc3)CC2)c1C (stereo unspecified)	/	-3	/	15µM*	/	21µM*
Cc1ccc(NC(=O)CCc2ncc(-c3ccccc3)o2)c(O)c1	/	17	/	/	/	/
Cc1ccc(S(=O)(=O)N(C)c2ccc(C(=O)N3CCc4ccccc4C3)cc2)cc1	-62*	-1	2%	?	-1%	?
Cc1ccc2c(c1)C/C(=C\c1cccnc1)C2=O	/	-1	/	/	/	/
CCOc1ccc(C(=O)Nc2ccc(C(=O)OCc3cc(=O)n4nc(CC)sc4n3)cc2)cc1	/	-20	/	-11%	/	?
COc1ccc(C(=O)N2CCN(c3ccc(C)c(C)c3)CC2)cc1OC	21	1	2%	?	27%	16µM*
SMILES	IL-1B inflam inh	LDHA inh	Gal4-VP16 FLuc	TDP1 cell CPT	RORg inh	TDP1 cell noCPT
O=C(N/N=C/c1ccc([N+](=O)[O-])s1)c1ccncc1	-98*	7	4.5µM*	6.5µM*	4.5µM*	6.5µM*
COc1cc2c(NC3CCN(C)CC3)nc(N3CCCN(C)CC3)nc2cc1OCCCN1CCCC1	/	5	/	?	/	?
Cc1ccccc1-c1nc2ccccc2c(=O)o1	56	-9	/	?	/	16µM*
Fc1ccc(-c2noc3ncnc(N4CCCCC4)c23)cc1	/	-3	/	18µM*	/	23µM*
N#Cc1ccc(OCc2nc(-c3ccc(Br)o3)no2)cc1	/	0	/	/	/	/
Cc1onc(-c2ccccc2Cl)c1C(=O)NC(=S)Nc1ccccc1C(N)=O	28	-1	-13%	26µM*	?	?
N/C(=N\OC(=O)c1cccc(Cn2cc(C(F)(F)F)ccc2=O)c1)c1ccc(Cl)cc1	?	-5	?	?	-17%	21µM*
CC(=O)Nc1sc(C)c(C)c1C(=O)OCC(=O)N(CC(C)C)c1c(N)n(Cc2ccccc2)c(=O)[nH]c1=O	2	-7	/	23µM*	/	5.8µM*
Cc1csc(N/N=C/c2ccc(O)c([N+](=O)[O-])c2)n1	9	-1	?	18µM*	-5%	26µM*
COCCNc1oc(COc2ccc(-c3ccccc3)cc2)nc1C#N	/	7	/	/	/	/
CCOc1ccc(N=c2cc(-c3ccc(OC)cc3)oc3ccccc23)cc1	-14	5	2%	26µM*	-11%	26µM*
O=C(O)CSc1nnc(-c2ccncc2)n1-c1ccc(Cl)cc1	16	-9	-3%	12%	-5%	-10%
O=C(NCC(=O)N1CCCC1c1ccccc1)c1ccc(Cl)cc1 (stereo unspecified)	/	7	/	/	/	/
CCC(C)NC(=O)NCc1c(-n2cccc2)sc2c1CCN(C)C2 (stereo unspecified)	/	9	/	/	/	/
N#Cc1c2n(c(=O)n(CCOc3ccc(Cl)cc3)c1=O)CCC2	/	11	/	/	/	/
CSc1cccc(NC(=O)c2ccc3c(c2)CCCN3S(C)(=O)=O)c1	/	3	/	16µM*	/	?

Screens (PubChem)
